Bim-Mcl-1: human Bim-Mcl-1 interaction inhibition | Q07820 | Bead-based flow cytometry, Bim peptide-Mcl-1 binding | inhibition, % at 10 µM | actives 0.1% (n = 190,000); in the data active = inhibition above about 40%;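 note: 0% = no compound tracer wells and 100% = peptide blocker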
Bcl-xL primary: Bcl-xL (human) inhibition. GST-Bcl-xL / FITC-Bim BH3 peptide fluorescence polarization. AID 2129. inhibition, % at 10.9 µM. actives 0.7% (n = 320,000);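 active = inhibition above the mean of all tested compounds plus 3 SD, cutoff set per campaign, cut at about 30% in these data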;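 note: 0% = DMSO wells and 100% = unlabeled Bim-BH3 peptide competitor; inhibitors lower millipolarization by displacing the labeled peptide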
Target sequence (Q07817 whole entry, looked up): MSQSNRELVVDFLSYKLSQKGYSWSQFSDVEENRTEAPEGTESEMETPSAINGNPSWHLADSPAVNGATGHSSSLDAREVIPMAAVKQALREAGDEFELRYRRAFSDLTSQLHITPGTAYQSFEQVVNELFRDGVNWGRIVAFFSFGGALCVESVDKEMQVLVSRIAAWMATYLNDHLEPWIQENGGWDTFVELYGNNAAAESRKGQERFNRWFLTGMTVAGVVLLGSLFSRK
GLD-1 RNA inh: GLD-1-TGE RNA interaction inhibition (C. elegans); purified GLD-1 + fluorescein TGE RNA, fluorescence polarization; inhibition, % at 5.96 µM; actives 0.44% (n = 320,000);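 active = percent inhibition above a per-plate cutoff, the plate mean of test compounds plus 3 SD, cut at about 30% in these data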;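 note: 0% = DMSO wells with GLD-1 and probe and 100% = wells lacking GLD-1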
Mcl1-Noxa inh: Mcl-1/Noxa interaction inhibition. Q07820. TR-FRET Mcl-1/Noxa peptide binding, 2 h. inhibition, % at 21.7 µM. actives 1.5% (n = 220,000). AID 1022;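 active = compounds that cut the protein-peptide binding signal by more than 50% relative to plate controls in a single-dose test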;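 note: His-tagged Mcl-1 with rhodamine Noxa BH3 peptide and terbium anti-His antibody; 0% = Mcl-1 plus Noxa peptide wells and 100% = peptide-only wells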
Mcl1-Bid inh: disrupts binding of human Mcl-1 to Bid peptide. inhibition, % at 21.7 µM. Q07820. actives 0.97% (n = 220,000). TR-FRET Mcl-1/Bid-Dy647 peptide binding, 1536-well;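 active = compounds that cut the binding signal by more than half at the single screening dose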;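 note: His-tagged Mcl-1 with europium anti-His antibody binding Bid BH3 peptide; 0% = Mcl-1 plus peptide wells and 100% = peptide-only wells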
MCL1-BIM inh: MCL1-BIM-BH3 interaction inhibition (human); Q07820; GST-MCL1 / FITC-Bim-BH3 fluorescence polarization; inhibition, % at 10.9 µM; actives 0.68% (n = 320,000);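 active = inhibition above the mean inhibition of all tested compounds plus 3 SD, set per campaign, cut at about 40% in these data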;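 note: 0% = DMSO wells and 100% = unlabeled Bim-BH3 peptide control; higher means more loss of mP so more displacement of Bim peptide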
Active calls of the source: *; / = not tested or not shown. In the library only some 2.3% were active in any assay of this set; here they are far more common.

SMILES	Bim-Mcl-1	Bcl-xL primary	GLD-1 RNA inh	Mcl1-Noxa inh	Mcl1-Bid inh	MCL1-BIM inh
O=C(NCC(c1cccs1)N1CCOCC1)c1cc(S(=O)(=O)N2CCOCC2)ccc1F (centres undefined)	/	1	0	/	/	-3
CCCCn1c(=O)[nH]c(=O)c2c1nc(-c1ccc(-c3ccccc3Br)o1)n2CC	-3	-5	-10	55*	-6	5
CNC(=S)N(CCc1ccc(S(N)(=O)=O)cc1)C1CC(=O)N(c2ccccc2F)C1=O (centres undefined)	0	-6	-3	45	61*	-2
O=c1c2cccc3c2c(nn1CN1CCOCC1)-c1ccccc1-3	3	3	5	0	-4	-3
CCOc1ccc(N2Nc3n[nH]c(N)c3N2)cc1	0	3	1	1	-28	0
CCC(C)c1ccc(N(CC(=O)NC(C)(C)C)C(=O)CNC(=O)c2cccs2)cc1 (centres undefined)	/	5	5	/	/	1
COc1ccc2nc(C)cc(SCC(=O)Nc3c(C)cccc3C)c2c1	-2	-5	1	-7	68*	-4
COC(=O)c1cc(Br)ccc1NC(=O)CSCc1c(C)noc1C	/	1	0	/	/	0
Cc1ccc(Nc2nc3ccc(Cl)cc3n3cnnc23)cc1F	/	-1	-1	/	/	2
Cc1ccc(CNC(=O)c2cc3c(=O)n4ccccc4nc3n(Cc3ccco3)c2=N)cc1	/	4	13	/	/	-3
COc1ccc2o/c(=N\O)c(C(=O)Nc3ccccc3OC)cc2c1	-7	-65	-79	60*	14	-74
Cc1cccc(N/N=C/c2ccc(O)c(O)c2O)c1	/	13	2	53*	-189	20
COc1ccc(N2CCN(C(=O)Cn3nnc(-c4ccc(N(C)C)cc4)n3)CC2)cc1	0	2	3	52*	60*	-3
O=C(c1cc2sccc2n1Cc1ccc(F)cc1)N1CCN(c2nc3ccccc3s2)CC1	3	79*	-3	-6	-16	6
COc1cccc(CNc2nc3ccc(C)cc3n3cnnc23)c1	/	-1	-5	-17	98*	-4
COc1ccccc1C(=O)N1CCN(c2ccccn2)CC1	-2	4	2	3	-6	2
COc1ccc(C2=CC3=C(Br)C(=O)C(C)(OC(=O)C4CCCC4)C(=O)C3=CO2)cc1 (centres undefined)	/	31*	9	27	-44	42*
CCOc1ccccc1C(=O)Nc1ccc2nc(N3CCN(c4ncccn4)CC3)cc(C)c2c1	/	5	2	/	/	3
O=C(COC(=O)c1cc[n+]([O-])cc1)NCc1ccccc1Cl	0	0	-4	72*	-13	-3
Nc1nc(NCCO)nc(N2CCCCCC2)c1[N+](=O)[O-]	/	-2	7	/	/	6
COc1nc(-c2ccccc2)cc(-c2ccc3c(c2)OCO3)c1C#N	/	5	4	15	56*	9
Cc1ncc(CO)c(/C=N/Nc2ccc(C(F)(F)F)cn2)c1O	/	40*	5	/	/	43*
COc1ccc(CN2CCCC(C(=O)N3CCCC3)C2)c(OC)c1 (centres undefined)	/	1	5	/	/	-3
Cc1ccc(C(OCC(O)CNCc2ccc(F)cc2)c2ccccc2)cc1 (centres undefined)	/	3	1	/	/	0
Cc1ccc(NC(=O)CCCC(=O)O)c(-c2nc3ccccc3[nH]c2=O)c1	/	12	-3	/	/	16
SMILES	Bim-Mcl-1	Bcl-xL primary	GLD-1 RNA inh	Mcl1-Noxa inh	Mcl1-Bid inh	MCL1-BIM inh
COc1cc2c(cc1OC)C(Nn1cnnc1)=NC1(CCCC1)C2	/	2	4	8	91*	-4
O=C(O)c1ccc(N2CCCCCC2)c(N2C(=O)c3ccccc3C2=O)c1	-8	7	4	17	2	2
Cc1ccc(NC(=O)[C@H](C)NC(=O)C2CCN(C(=O)[C@@H](NC(=O)OC(C)(C)C)C(C)C)CC2)cc1	/	1	16	/	/	5
Nc1c2c(nc3ccc(Br)cc13)N(C1CCCCC1)CC2	0	1	-2	68*	6	-16
COc1ccccc1CCc1nnc(CCC(=O)NC(C)Cc2cccnc2)o1 (centres undefined)	0	6	6	9	83*	12
CSc1cccc(NC(=S)N(CCCN2CCC(C)CC2)Cc2cccs2)c1	2	0	-5	11	-35	6
CC(=O)Nc1sc(N/N=C\c2ccco2)nc1-c1cccs1	-5	-4	-8	74*	-74	-22
